Assays:
Conditions in all cases: concentration: 1 μM, replicates: in singlicate; n = 1
TTK = system: TTK
TXK = system: TXK
[1] = system: TYK2(JH1domain-catalytic)
[2] = system: TYK2(JH2domain-pseudokinase)
TYRO3 = system: TYRO3
ULK1 = system: ULK1
ULK2 = system: ULK2
ULK3 = system: ULK3
VEGFR2 = system: T1, VEGFR2
T1 construct: gene KDR

VPS34 = system: T2, VPS34
T2 construct: gene PIK3C3
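Also: KINOMEscan kinase panel screen.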

SMILES	%Inh (TTK)	%Inh (TXK)	%Inh [1]	%Inh [2]	%Inh (TYRO3)	%Inh (ULK1)	%Inh (ULK2)	%Inh (ULK3)	%Inh (VEGFR2)	%Inh (VPS34)
NC(=O)c1nnc2ccccc2c1N	12%	4%	44%	38%	2%	24%	0%	29%	16%	20%
O=C(Nc1n[nH]c2cc(-c3cccc(F)c3F)ccc12)C1CC1 [SB-733894]	1%	0%	1%	0%	0%	0%	51%	4%	20%	0%
Fc1cc(Cl)ccc1Nc1ccnc2cc(-c3ccc(CN4CCCCC4)o3)ccc12 [GW560116]	0%	23%	27%	18%	0%	0%	0%	0%	6%	22%
Cc1cccc(-c2nc(Nc3cccc(C(N)=O)c3)c3ccccc3n2)n1 [GW876019]	0%	0%	19%	25%	9%	0%	0%	0%	0%	4%
CC(=O)Nc1nc2cnc(Nc3cc(NC(=O)c4cccc(CCC#N)c4)ccc3C)nc2s1	16%	0%	21%	27%	1%	0%	20%	0%	29%	12%
Cc1c(O)cccc1Nc1ccnc2ccc(C(F)(F)F)cc12.Cl [GW466413]	0%	25%	9%	14%	3%	2%	0%	0%	0%	0%
COc1cc(Nc2nccc(N3CCC(NC(=O)Nc4cc(C)ccc4C)C3)n2)cc(OC)c1OC (stereo not drawn) [GSK1379762]	16%	13%	39%	3%	0%	19%	4%	92.4%	0%	0%
COc1ccc2nc(-c3cccc(C)n3)nc(Nc3ccncc3)c2c1 [GSK204919]	0%	9%	10%	82%	4%	4%	0%	2%	0%	0%
COc1ccccc1CNC(=O)c1cc(C(=O)c2ccccc2C)c[nH]1 [GSK364507]	0%	27%	5%	21%	15%	4%	0%	9%	0%	1%
Cc1cccc(-c2nc(Nc3ccc4[nH]ncc4c3)c3ccccc3n2)n1 [GW857175]	3%	0%	11%	36%	0%	12%	8%	18%	23%	0%
Cc1ccccc1-n1cnc2c(N)ncnc21 [SKF-97510]	0%	0%	0%	0%	25%	0%	0%	0%	0%	0%
Nc1nc(-c2nccs2)c(-c2ccnc3ccccc23)s1 [GW693542]	14%	5%	0%	9%	18%	8%	0%	0%	0%	0%
CC1=C(C(=O)Nc2cc3cn[nH]c3cc2F)C(c2ccc(C(F)(F)F)cc2)CC(=O)N1 (stereo not drawn) [GSK429286]	25%	21%	14%	3%	12%	0%	0%	34%	0%	0%
C[C@@H]1CCCCN1c1cc(-c2ccc3c(N)n[nH]c3c2)nc(N)n1 [GSK2258759]	0%	0%	0%	3%	0%	0%	0%	0%	0%	0%
Cc1cccc(-c2nc(Nc3ccncc3)c3ccccc3n2)n1 [GW855857]	10%	11%	8%	40%	0%	0%	0%	8%	0%	52%
COc1ccc(Nc2nccc(NCCNC(=O)Nc3ccccc3F)n2)cc1 [GSK1379901]	0%	24%	26%	28%	0%	0%	0%	37%	0%	0%
COc1cc2nccc(Nc3ccc(NC(=O)c4ccc(C)cc4)c(O)c3)c2cc1OC.Cl [GW440132]	0%	10%	0%	1%	0%	21%	0%	7%	0%	14%
Cc1ccc(NC(=O)Nc2cccc(Cl)c2)cc1-c1ccc(C(=O)Nc2ccncc2)cc1 [GSK1398468]	0%	0%	0%	26%	0%	11%	0%	5%	16%	0%

— PMC5540273 (PLoS ONE, 2017)
